The source made the active and inactive calls.

Drawing on PubChem BioAssay, this text covers composite z-score and z-score for five compounds.

In test [1] the test system is Plasmodium falciparum Sir2 (PF13_0152, Sir2A). Nature of the test: Plasmodium falciparum Sir2A binding compounds – biochemical, small-molecule microarray, 635 nm fluorescence, primary screen (AID 1098).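 Note: score merges spot fluorescence intensity with its signal-to-noise ratio.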 The following applies: fluorescence 635 nm, higher = more signal.
Test [2] in a line: probe aDKK1 binding to arrayed compounds – biochemical, biotinylated probe, 635/667 nm fluorescence, primary screen (AID 1099).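 Note: score merges 667nm spot fluorescence with signal to noise across triplicate slides.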 As to conditions: small-molecule microarray, higher = more signal.
Test [3] can be described thus: probe aCHRDL2 binding to arrayed compounds – biochemical, biotinylated probe, 635/667 nm fluorescence, primary screen (AID 1100). The following applies: small-molecule microarray, higher = more signal.
Test [4] in a line: change in splice reporter luminescence, either direction, cell-based, HEK293, spliceosome inhibition project, primary screen (AID 1101).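 Note: HEK293 cells carrying a splicing-competent luciferase reporter gene; test concentration not given here.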 As to conditions: HEK293 splicing luciferase reporter, 24 h, higher = more signal, called active from +8 up or from −8 down. (In general: A reporter such as luciferase makes a cellular process visible.)
In test [5] the target is Fibroblast growth factor 10 (Homo sapiens) (UniProt O15520). Kind of test: compounds binding fibroblast growth factor 10 – biochemical, small-molecule microarray, 635 nm fluorescence, primary screen (AID 1102). As to conditions: FGF10 binding, fluorescence 635 nm, higher = more signal.
In test [6] the test system is glycogen synthase kinase-3 (GSK3A per assay name; protocol says GSK3B). Nature of the test: compounds binding glycogen synthase kinase-3 – biochemical, small-molecule microarray, 635 nm fluorescence, GSK3A, primary screen (AID 1103). Note: the record names both GSK3A and GSK3B. As to conditions: fluorescence 635 nm, higher = more signal.
Test [7] addresses Epidermal growth factor receptor (Homo sapiens) (UniProt P00533). Nature of the test: compounds binding epidermal growth factor receptor – biochemical, small-molecule microarray, 635 nm fluorescence, primary screen (AID 1104).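 Note: score merges 667 nm emission intensity with spot signal to noise over triplicate slides.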 The following applies: EGFR binding, higher = more signal.
For test [8], the target named is Follistatin-related protein 3 (Homo sapiens) (UniProt O95633). Kind of test: compounds binding follistatin-related protein 3 – biochemical, small-molecule microarray, 635 nm fluorescence, primary screen (AID 1105).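 Note: score merges emission near 667 nm and signal to noise per printed spot across three slides.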 The following applies: FSTL3 binding, higher = more signal.
The target of test [9] is Dickkopf-related protein 1 (Homo sapiens) (UniProt O94907). Kind of test: small molecules binding DKK1 protein – biochemical, small-molecule microarray, 635 nm fluorescence scan, primary screen (AID 1106).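 Note: score merges emission near 667 nm with signal to noise over three replicate slides.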 The following applies: higher = more signal.
In test [10] the test system is Inhibin beta A chain (activin A). Kind of test: small molecules binding activin A – biochemical, small-molecule microarray, 635 nm fluorescence scan, primary screen (AID 1107).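 Note: mouse activin A protein probed at 4.33 µg/mL on printed slides; score merges bound-protein fluorescence near 667 nm with spot signal-to-noise.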 The following applies: INHBA, higher = more signal.
Test [11] relates to Human papillomavirus type 1a protein E7 (residues 44-93). Nature of the test: small molecules binding HPV E7 44-93 – biochemical, small-molecule microarray, residues 44-93, 635 nm fluorescence, primary screen (AID 1108).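 Note: E7 fragment applied at 1 µg/mL in TBST for 1 h at 4 C; score combines spot fluorescence with its signal to noise ratio.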 As to conditions: fluorescence 635 nm, higher = more signal.
Test [12] is described as follows: hepatitis C replication reporter changes, two-sided – Huh7 cells, luciferase reporter, HCV replication inhibitor project, primary screen (AID 1109).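 Note: huh7 hepatoma cells harbouring a luciferase neomycin HCV replicon reporter; luciferase luminescence as measure of HCV replicon replication; test concentration not given here.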 As to conditions: Huh7 HCV replicon luciferase reporter, 48 h; higher = more signal.
For test [13], the target named is Left-right determination factor 2 (Homo sapiens) (UniProt O00292). Kind of test: small molecules binding LEFTY2 protein – biochemical, small-molecule microarray, 635 nm fluorescence scan, primary screen (AID 1110). As to conditions: higher = more signal.
Test [14] has as its target Calmodulin-1 (Homo sapiens) (UniProt P0DP23). Nature of the test: small molecules binding calmodulin-1 with EGTA – biochemical, small-molecule microarray, Cy5-labelled CALM1, profiling panel (AID 1111).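 Note: labelled calmodulin applied in Tris saline Tween buffer holding calcium plus EGTA and DTT.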 The following applies: Cy5-CALM1 binding fluorescence, higher = more signal.
Test [15] has the same target. Nature of the test: small molecules binding Ca-loaded calmodulin-1 – biochemical, small-molecule microarray, Cy5-labelled CALM1, plus calcium, artefact control for SMM control-protein annotation, profiling panel (AID 1112).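 Note: score merges spot fluorescence with signal to noise from triplicate slides.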 The following applies: Cy5-CALM1 binding fluorescence, higher = more signal.
Test [16] in a line: probe aWnt5a binding to arrayed compounds – biochemical, biotinylated probe, 635/667 nm fluorescence, primary screen (AID 1113).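 Note: score merges 667 nm fluorescence intensity with signal-to-noise per printed feature.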 The following applies: small-molecule microarray, higher = more signal.
The nature of test [17]: probe aShh binding to arrayed compounds – biochemical, biotinylated probe, 635/667 nm fluorescence, primary screen (AID 1114).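 Note: probe is biotin-labelled aShh protein from a stem cell growth factor screen; measures binding of labelled protein to compounds printed on the slide; score merges feature fluorescence at 667 nm with signal-to-noise.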 As to conditions: small-molecule microarray, higher = more signal.
Test [18] is described as follows: probe aNog binding to arrayed compounds – biochemical, biotinylated probe, 635/667 nm fluorescence, primary screen (AID 1115).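 Note: probe is biotinylated aNog protein used at 0.15 µg/mL for 1 h at 4 C; z-score combines 667 nm fluorescence of each spot with its signal to noise.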 The following applies: small-molecule microarray, higher = more signal.
Test [19] concerns the target Torsin-1A-interacting protein 1 (Homo sapiens) (UniProt Q5JTV8). Nature of the test: compound microarray binding of lysate hLAP1 – cell lysate, small-molecule microarray, COS7 lysate, 635/667 nm fluorescence, primary screen (AID 1116). As to conditions: 635 nm fluorescence, higher = more signal.
The target in test [20] is Alpha-bungarotoxin (Bungarus multicinctus) (UniProt P60615). Nature of the test: compounds binding labelled alpha-BTX control protein – biochemical, small-molecule microarray, Alexa647 label, 635/667 nm fluorescence, artefact control for SMM control protein annotation, profiling panel (AID 1117). The following applies: alpha-BTX-A647 binding fluorescence, higher = more signal.
Sequence of Alpha-bungarotoxin (Bungarus multicinctus) (P60615 whole entry, looked up): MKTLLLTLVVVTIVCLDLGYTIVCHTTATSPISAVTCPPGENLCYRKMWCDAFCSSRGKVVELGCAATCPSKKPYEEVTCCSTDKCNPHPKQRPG

Sequence of Dickkopf-related protein 1 (Homo sapiens) (O94907 whole entry, looked up): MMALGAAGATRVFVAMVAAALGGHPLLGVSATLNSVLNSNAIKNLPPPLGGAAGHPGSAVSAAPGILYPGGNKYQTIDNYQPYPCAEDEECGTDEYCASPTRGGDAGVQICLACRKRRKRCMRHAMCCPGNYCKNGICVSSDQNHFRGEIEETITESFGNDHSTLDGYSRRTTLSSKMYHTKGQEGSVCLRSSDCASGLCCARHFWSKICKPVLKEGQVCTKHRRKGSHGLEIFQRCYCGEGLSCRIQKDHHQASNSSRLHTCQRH
Sequence of Torsin-1A-interacting protein 1 (Homo sapiens) (Q5JTV8 whole entry, looked up): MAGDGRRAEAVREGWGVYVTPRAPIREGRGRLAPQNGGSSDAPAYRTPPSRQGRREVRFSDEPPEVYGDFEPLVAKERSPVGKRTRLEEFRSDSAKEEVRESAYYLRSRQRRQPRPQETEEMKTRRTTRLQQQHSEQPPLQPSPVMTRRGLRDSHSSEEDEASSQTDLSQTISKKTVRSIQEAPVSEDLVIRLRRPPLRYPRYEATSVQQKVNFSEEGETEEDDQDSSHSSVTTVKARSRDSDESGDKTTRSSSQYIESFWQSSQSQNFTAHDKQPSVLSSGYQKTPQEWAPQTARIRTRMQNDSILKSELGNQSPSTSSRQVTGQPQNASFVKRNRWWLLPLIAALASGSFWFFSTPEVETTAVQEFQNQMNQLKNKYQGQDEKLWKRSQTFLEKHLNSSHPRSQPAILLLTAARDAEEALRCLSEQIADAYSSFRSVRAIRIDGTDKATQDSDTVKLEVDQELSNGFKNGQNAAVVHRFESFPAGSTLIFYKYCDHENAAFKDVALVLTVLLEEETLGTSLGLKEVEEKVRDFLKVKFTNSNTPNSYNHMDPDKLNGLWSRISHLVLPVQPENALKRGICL
Sequence of Fibroblast growth factor 10 (Homo sapiens) (O15520 whole entry, looked up): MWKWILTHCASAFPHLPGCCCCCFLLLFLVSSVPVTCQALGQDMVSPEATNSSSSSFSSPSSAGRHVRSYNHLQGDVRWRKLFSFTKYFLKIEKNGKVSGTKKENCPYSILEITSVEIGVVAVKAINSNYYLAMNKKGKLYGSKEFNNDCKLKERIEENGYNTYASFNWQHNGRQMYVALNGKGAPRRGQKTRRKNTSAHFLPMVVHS
Sequence of Epidermal growth factor receptor (Homo sapiens) (P00533 whole entry, looked up): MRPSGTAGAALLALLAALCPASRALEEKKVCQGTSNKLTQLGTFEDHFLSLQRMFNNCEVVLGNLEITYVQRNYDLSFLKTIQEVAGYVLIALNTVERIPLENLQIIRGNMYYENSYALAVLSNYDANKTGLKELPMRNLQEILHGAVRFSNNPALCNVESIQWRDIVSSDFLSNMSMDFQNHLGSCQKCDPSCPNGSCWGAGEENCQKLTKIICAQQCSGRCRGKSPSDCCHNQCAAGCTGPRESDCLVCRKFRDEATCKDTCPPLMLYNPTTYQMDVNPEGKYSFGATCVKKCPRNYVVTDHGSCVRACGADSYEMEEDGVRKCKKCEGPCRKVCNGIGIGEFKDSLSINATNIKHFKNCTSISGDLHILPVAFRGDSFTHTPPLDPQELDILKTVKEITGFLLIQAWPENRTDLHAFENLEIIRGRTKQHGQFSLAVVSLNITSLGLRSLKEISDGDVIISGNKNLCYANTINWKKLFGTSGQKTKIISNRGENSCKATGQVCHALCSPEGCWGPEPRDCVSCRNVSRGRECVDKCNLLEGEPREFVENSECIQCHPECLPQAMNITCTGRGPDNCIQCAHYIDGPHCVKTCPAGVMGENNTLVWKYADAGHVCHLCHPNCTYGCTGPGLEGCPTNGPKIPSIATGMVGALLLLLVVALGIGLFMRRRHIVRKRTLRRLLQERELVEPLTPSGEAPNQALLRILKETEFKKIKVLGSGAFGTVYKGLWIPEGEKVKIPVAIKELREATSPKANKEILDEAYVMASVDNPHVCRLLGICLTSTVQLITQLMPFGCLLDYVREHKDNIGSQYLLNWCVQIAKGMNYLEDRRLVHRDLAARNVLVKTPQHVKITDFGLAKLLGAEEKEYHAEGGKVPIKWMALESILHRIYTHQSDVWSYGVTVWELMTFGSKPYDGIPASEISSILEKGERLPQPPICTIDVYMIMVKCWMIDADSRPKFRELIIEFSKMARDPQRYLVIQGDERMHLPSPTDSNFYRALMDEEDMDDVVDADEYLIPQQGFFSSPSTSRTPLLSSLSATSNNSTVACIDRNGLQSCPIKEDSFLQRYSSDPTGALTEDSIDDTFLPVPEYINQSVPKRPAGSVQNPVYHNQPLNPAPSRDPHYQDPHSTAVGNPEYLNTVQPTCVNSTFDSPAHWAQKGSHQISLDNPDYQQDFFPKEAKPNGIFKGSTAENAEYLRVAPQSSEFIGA
Sequence of Left-right determination factor 2 (Homo sapiens) (O00292 whole entry, looked up): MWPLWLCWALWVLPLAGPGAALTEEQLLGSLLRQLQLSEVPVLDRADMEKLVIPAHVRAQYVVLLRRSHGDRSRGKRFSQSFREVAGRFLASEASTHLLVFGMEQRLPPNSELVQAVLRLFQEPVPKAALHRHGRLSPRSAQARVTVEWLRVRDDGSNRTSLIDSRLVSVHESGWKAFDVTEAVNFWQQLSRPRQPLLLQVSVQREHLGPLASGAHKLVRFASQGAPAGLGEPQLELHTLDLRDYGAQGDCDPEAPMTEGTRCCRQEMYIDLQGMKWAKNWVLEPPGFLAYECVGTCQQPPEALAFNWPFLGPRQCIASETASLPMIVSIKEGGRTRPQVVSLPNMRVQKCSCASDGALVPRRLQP
Sequence of Follistatin-related protein 3 (Homo sapiens) (O95633 whole entry, looked up): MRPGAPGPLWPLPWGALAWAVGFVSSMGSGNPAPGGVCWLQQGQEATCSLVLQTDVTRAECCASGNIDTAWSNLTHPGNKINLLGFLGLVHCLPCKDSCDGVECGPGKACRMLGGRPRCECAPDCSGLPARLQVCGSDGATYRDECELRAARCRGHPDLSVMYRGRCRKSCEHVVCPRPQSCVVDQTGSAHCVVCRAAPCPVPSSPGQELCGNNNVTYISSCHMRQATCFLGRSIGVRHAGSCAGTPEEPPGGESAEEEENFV

In the case of `COc1ccc(CCNC(=O)[C@@H]2c3ccccc3C(=O)N(Cc3cc(C(F)(F)F)cc(C(F)(F)F)c3)[C@H]2c2ccc(CO)cc2)cc1`, the composite z-score in [1] was 1.1; in [2] it was 0.0172; in test [3], 0.716; in test [5], 0.0696; in test [6] it was -0.331; in [7] it was -0.358. The composite z-score in [8] is -0.272; in test [9] it was -0.594; in test [10], -0.167; in test [11], 0.867; in test [13] it was -0.31; in test [14], 0.0713. The composite z-score is -0.935 in [15]; -0.141 in test [16]; -0.147 in test [17]; -0.273 in test [18]; 0.338 in test [19]; 0.795 in test [20]. For the same compound, the figures for the z-score in test [4] and in [12] were -0.082 (inactive) and -1.06, respectively.
Consider `COc1ccc([Si](C)(C)[C@@H]2[C@@H](CC(=O)N3Cc4ccccc4C[C@H]3CO)O[C@]3(C(=O)N(C)c4ccccc43)[C@H]2C)cc1`, for which the composite z-score in test [1] is 1.22; in test [2], 0.405; in [3], -0.174; in [5] it was 1.15; in test [6], 1.3; in test [7], 1.05. In addition, the composite z-score stood at 1.48 in [8]; 0.874 in test [9]; 0.916 in [10]; 0.215 in test [11]; 0.812 in test [13]; 0.617 in test [14]. Further, the composite z-score in [15] is -0.0353; in [16], 0.0102; in [17] it was 0.123; in test [18], -0.0692; in test [19], 0.907; in test [20] it was 0.794. The z-score in [4] was -1.42 (inactive); in [12], -4.84.
Regarding `C=CCC(OC(C)=O)[C@@H]1[C@@H](N(Cc2cc3ccccc3o2)C(=O)c2ccc(-c3ccccc3)cc2)c2cc(OCCCO)ccc2N1C(=O)c1ccc2ccccc2c1` (stereo not given in full), the composite z-score in test [1] was 0.187; in test [2] it was -0.106; in [3], 0.285; in [5], 0.132; in test [6] it was 0.289; in test [7], -0.0546. In addition, the composite z-score turned out to be 0.674 in test [8]; 0.227 in test [9]; 1.02 in test [10]; 0.143 in [11]; 0.0403 in test [13]; 0.137 in test [14]. The composite z-score in test [15] was 0.185; in test [16], -0.0398; in test [17], 0.0048; in [18] it was -0.466; in test [19] it was 0.612; in test [20] it was 0.264. In addition, the results for the z-score in [4] and in test [12] were 0.416 (inactive) and -1.48, respectively.
As for `CN1C(=O)C2C=CC(C(O)C#Cc3ccccc3)N(Nc3ccccc3)C2C1=O` (stereo not given), the composite z-score in test [1] is 1.58; in test [2], 0.932; in [3], 0.891; in [5] it was 1.33; in test [6], 1.31; in [7], 0.56. Besides, the composite z-score was 1.42 in test [8]; -0.184 in test [9]; 0.926 in test [10]; 1.45 in test [11]; 0.302 in [13]; 1.18 in test [14]. For the same compound, the composite z-score in test [15] is 0.533; in [16] it was 0.0381; in test [17], -0.0243; in test [18] it was 1.35; in [19], 1.11; in [20], 1.35. Besides, the results for the z-score in test [4] and in test [12] were 1.24 (inactive) and 0.234, respectively.
Regarding `COC(=O)c1nc2oc1CC[C@@H](CO)NC(=O)N(C)Cc1cnnn1C[C@H](Cc1ccccc1)NC2=O`, the composite z-score in [1] was 1.81; in [2], -0.148; in [3], 0.106; in test [5], -0.0412; in test [6] it was -1.05; in test [7], -0.913. The composite z-score in test [8] was 0.228; in [9] it was -0.682; in [10] it was 0.139; in [11], -0.367; in [13], -1.07; in test [14] it was -0.677. Besides, the composite z-score in test [15] was -0.319; in test [16], -0.159; in test [17] it was -0.0035; in [18], -0.321; in [19], 0.122; in test [20], 1.25. The z-score is -0.495 (inactive) in test [4] and -0.421 in [12].
